Assay outcomes from PubChem.
Akt phos inh: blocks phosphorylation of Akt | Neuro2A IGF-stimulated pAkt S473 HTRF, 20 min; active compounds read low | activity change, % for hits at 50 µM | 360,000 compounds, 0.32% hits | AID 651550; in the data active = activity change below about -80%; inconclusive = mostly about -51% to -80%
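Neuro2A cells (4,500/well, DMEM with 0.5% FBS) were treated with compound at a single 50 µM final concentration, stimulated with 6 nM IGF for 20 min at 37 °C, and lysed. Phospho-Akt Ser473 was read by HTRF as 665/615 ratio ×10^4.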
gsp ag: activates gsp, the McCune-Albright syndrome mutation | gsp mutant cells, cAMP HTRF, 30 min | Potency, µM (titrated, usually from 76.9 µM), hits mostly activators | 340,000 compounds, 0.13% hits | AID 624287; active = well fitted activation curve with a large enough effect; inconclusive = small, poorly fitted or top-dose-only effect, or another doubt; inactive = no such curve, though single readings can be large or run the other way; cell line not stated here;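 note: phosphodiesterase inhibitor Ro 20-1724 added with compounds to block cAMP breakdown; nearly all actives have a fitted effect of over 60% in size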
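Cells stably selected in G418 were plated at 2000/well, grown 16-24 hr, then given compounds in DMSO with the PDE inhibitor […] (300 uM solution added) for 30 min at 37C; cAMP was read by HTRF.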
KCNH2 3.1 inh: KCNH2 3.1 (human) potassium channel inhibition. U2OS KCNH2 3.1, thallium flux FluxOr; active compounds read low. activity change, % (tested at about 1.8 µM). 340,000 compounds, 0.95% hits;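 active = maximum activity change below -70%; inconclusive = maximum activity change from -70% to -50%; inactive = maximum activity change above -50%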;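 note: thallium influx rate constant from kinetic fluorescence after stimulation buffer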
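Virally transduced U2OS (3.1 isoform, 4 h infection in dark at RT) → overnight 37 C → FluxOr + Red40 in HBSS/HEPES, 45 min → stimulation buffer, 2 min kinetic read → rate constant vs DMSO controls.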
gsp antag: antagonists of gsp mutant (McCune-Albright syndrome); gsp-mutant cells, cAMP HTRF, 30 min; 340,000 compounds, 0.4% hits; Potency, µM (top dose mostly 76.9 µM), actives largely listed as inhibitors; AID 624288; calls by dose curve; cell line not stated here;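 note: intracellular cAMP measured with PDE inhibitor Ro 20-1724 present during compound exposure; nearly all actives have a fitted effect of over 65% in size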
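Cells in G418 medium, seeded 16-24 h, 37C; buffer exchange to DPBS + 1 mM CaCl2, 0.5 mM MgCl2, 0.05% BSA; cpds in DMSO + […] (300 uM stock), 30 min 37C; HTRF cAMP detection.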
Glioma ERSR ind: inducers of ER stress response in human glioma cells; U87-MG GRP78 promoter luciferase reporter, 16 h; Potency, µM, hits mostly activators; 420,000 compounds, 0.02% hits; active = well fitted activation curve with a large enough effect; inconclusive = small, poorly fitted or top-dose-only effect; inactive = no such curve, though single readings can be large or run the other way; note: series mostly up to about 76 µM; nearly all actives have a fitted effect of over 35% in size
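ERSR induction read as luciferase luminescence (Bright-Glo, 10 min at room temperature) in stably transfected human U87-MG glioma cells exposed to compounds for 16 h, using GRP78 as sensor.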
KCNH2 WT inh: inhibitors of human wildtype KCNH2 potassium channel | activity change, % at 1.84 µM | 340,000 compounds, 0.37% hits | AID 720551 | Q12809 | U2OS, BacMam KCNH2, thallium flux FluxOr; active compounds read low;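 active = maximum activity change below -70%; inconclusive = maximum activity change between -70% and -50%; inactive = maximum activity change above -50%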
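U2OS cells were transduced with wild-type KCNH2 virus (2.03 x 10^8 / mL) for 4 h at room temperature, then cultured overnight at 37 C. Thallium flux was read with FluxOr dye. Rate constants were normalized to DMSO controls.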
Large screens that a line does not name were inactive. The list is not random: actives were taken first. Their share in the collection is about 1.6%.

CCCNC(=O)c1ccc(N2CCC3(CC2)CC(c2cccc(Br)c2)=NO3)c(NC(=O)c2c(Cl)cccc2Cl)c1	none
CCC(=O)CC(NC(=O)OC)c1ccc(F)cc1 (stereo not given)	none (no result: Akt phos inh, gsp ag, KCNH2 3.1 inh, gsp antag, KCNH2 WT inh)
CCN(CC)c1ccc2cc(-c3nnc(-c4ccncc4)o3)c(=O)oc2c1	KCNH2 3.1 inh inconclusive, KCNH2 WT inh -93
COCc1c(C(=O)NC2CCCCC2)cnn1-c1nccc(-c2cc(C)sc2C)n1	none (no result: Akt phos inh, gsp ag, KCNH2 3.1 inh, gsp antag, KCNH2 WT inh)
O=C(COc1ccc(Br)cc1Br)NC(=S)N1CCCc2ccccc21	Akt phos inh -92%
C=CCN(C(=O)CSc1nc2ccsc2c(=O)n1Cc1ccc(C(=O)O)cc1)c1ccccc1	KCNH2 WT inh -254 (no result: gsp antag)
CCCCNc1c(-c2ccc(SC3CCCCC3)c(OC)c2)nc2ccc(Cl)cn12	KCNH2 3.1 inh -97
COc1cc(OC)cc(C(=O)NCCOC23CC4CC(CC(C4)C2)C3)c1	gsp ag 2.5µM
Cc1ccc(-c2nnc(N3CCC(C)CC3)c3ccccc23)cc1	gsp antag 25µM
Cc1ncc(CO)c2c1Oc1nc(-c3ccccc3F)nc(SCC(=O)N(C)c3ccccc3)c1C2	gsp antag 39.8µM
Cc1ccncc1C(=O)O	none (no result: Akt phos inh, gsp ag, KCNH2 3.1 inh, gsp antag, KCNH2 WT inh)
O=C(Nc1ccc(Cl)cc1)OCCN1CCN(Cc2ccccc2)CCC1=O	none (no result: Akt phos inh, gsp ag, KCNH2 3.1 inh, gsp antag, KCNH2 WT inh)
N#Cc1c(-c2cccc([N+](=O)[O-])c2)nc2n(c1=O)CCS2	none
O=C(CCNC(=O)C1CCN(S(=O)(=O)c2ccc(F)cc2)CC1)NCc1ccc(Cl)cc1	KCNH2 3.1 inh -113
O=S(=O)(c1cccc(Br)c1)N1CCN(c2nc(-c3cccs3)nc3ccccc23)CC1	none (no result: Akt phos inh, gsp ag, KCNH2 3.1 inh, gsp antag, KCNH2 WT inh)
Cc1cc(C)cc(N(CC(=O)Nc2cc(C)ccc2C)S(=O)(=O)c2c(C)[nH]c(=O)[nH]c2=O)c1	gsp ag inconclusive
O=c1[nH]ncc(N2CCCCCC2)c1Cl	KCNH2 3.1 inh -100
Cc1cc(/C=C2\SC(=S)NC2=O)c(C)n1-c1ccc(O)cc1	gsp antag 32µM
CC(C)[C@@H](C(=O)NC1CCN(Cc2ccccc2)CC1)N1C(=O)N2CCc3c([nH]c4ccccc34)[C@@]2(C)C1=O	KCNH2 3.1 inh -87, KCNH2 WT inh inconclusive (no result: gsp ag)
CCNc1nc(C#N)nc(Nc2ccccc2)n1	none (no result: Akt phos inh, gsp ag, KCNH2 3.1 inh, gsp antag, KCNH2 WT inh)
COc1cc2c(C)nc3c(c(C)nn3-c3ccccc3)c2cc1OC	KCNH2 3.1 inh -81
Cn1nccc1C(=O)NCC1CCC2(CCN(Cc3ccc(-c4ccc(Cl)cc4)o3)CC2)O1 (stereo not given)	none (no result: Akt phos inh, gsp ag, KCNH2 3.1 inh, gsp antag, KCNH2 WT inh)
O=C(CCS(=O)(=O)c1ccc(Br)cc1)NC1CCCC1	gsp ag 3.98µM
O=C(CN1C(=O)c2ccccc2C1=O)NC1CCS(=O)(=O)C1 (stereo not given)	KCNH2 3.1 inh -85 (no result: gsp antag)
O=C(Nc1cccc(Br)c1)c1ccc(Cl)c(S(=O)(=O)N2CCOCC2)c1	gsp antag 40µM
c1ccc(N2CCN(c3ccc4nncn4n3)CC2)nc1	gsp ag inconclusive, KCNH2 3.1 inh -184
O=C(CN1C(=O)c2ccc([N+](=O)[O-])cc2C1=O)NC1CCS(=O)(=O)C1 (stereo not given)	none
Cc1ccc(S(=O)(=O)N(C)CC(O)Cn2c3ccccc3c3ccccc32)cc1 (stereo not given)	Akt phos inh -114%
CC1(C)CC(=O)C2=C(C1)NC1=C(C(=O)c3ccccc31)C2c1cc([N+](=O)[O-])ccc1O (stereo not given)	gsp ag 14.1µM
O=C(Nc1ccccc1N1CCN(C(=O)c2ccc(Cl)cc2)CC1)c1ccc(Br)cc1	KCNH2 3.1 inh -91
CC(=O)c1c(O)cc(C)n(-c2ccc(F)cc2)c1=O	none
COc1cc(C2C(C#N)=C(N)N(Nc3ccccc3)C3=C2C(=O)CC(C)(C)C3)ccc1OCc1ccccc1 (stereo not given)	none
CCN1CCCC1CNC(=O)c1cnn(-c2nccc(-c3cc(OC)ccc3OC)n2)c1C (stereo not given)	none (no result: Akt phos inh, gsp ag, KCNH2 3.1 inh, gsp antag, KCNH2 WT inh)
COc1cc(NC(=O)c2cc3nc(-c4ccccc4)cc(-c4ccccc4)n3n2)cc(OC)c1OC	KCNH2 3.1 inh -73 (no result: Akt phos inh)
O=C(Nc1nc(-c2ccc3c(c2)OCCO3)cs1)c1ccc(Br)o1	KCNH2 3.1 inh -74.0 (no result: gsp antag)
